# In PubChem BioAssay (Tox21):
# Results filed as inconclusive are left out. Unmarked numbers belong to inactive results. Unless noted, calls follow the shape of the dose curve; as a rule, active = well fitted cell-killing curve with a large enough effect in the repeat runs; inconclusive = weak or mixed curves, or effect the other way; inactive = no such curve, though single readings can be large or run the other way.
# Assay: qHTS assay to identify small molecule agonists of the vitamin D receptor (VDR) signaling pathway - cell viability counter screen (AID 743224); also: nearly all actives have a fitted effect of over 50% in size
# Settings: VDR-bla HEK293T viability, CellTiter-Glo luminescence, 16 h; series mostly up to 62.6 µM; activity change, negative = cytotoxicity: at the top concentration
# Summary of the method: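 In parallel with the bla FRET readout, cytotoxicity toward VDR-bla cells after 16 h compound exposure was assessed by CellTiter-Glo, with luminescence recorded after a 30 min room-temperature incubation.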
# % is scaled to controls: 0 for no effect and ±100 for the full control effect.
row,Structure (SMILES),"activity change, negative = cytotoxicity"
1,CCC(=O)c1ccccc1,2.76%
2,CNC(=O)N(C)c1nc2ccccc2s1,3.77%
3,COc1ccc(C(=O)N2CCCC2=O)cc1,10.7%
4,COC(=O)C(C)Oc1ccc(Oc2ccc(Cl)cc2Cl)cc1 (configuration not stated),13.4%
5,Clc1ccccc1N1CCNCC1,-1.34%
6,Fc1cc(Br)ccc1CBr,2.81%
7,CN/C(=N\[N+](=O)[O-])NCC1CCOC1 (configuration not stated),5.39%
8,CC(C1CC1)C(O)(Cn1cncn1)c1ccc(Cl)cc1 (configuration not stated),1.28%
9,C[N+](=O)[O-],8.69%
10,Nc1c(Br)cc([N+](=O)[O-])cc1[N+](=O)[O-],5.87% [at 81.1 µM]
11,CSc1ccc(C(=O)C(C)(C)N2CCOCC2)cc1,-8.75%
12,O=C(Oc1ccc(Br)cc1)N1CCN2CCC1CC2,-10.6%
13,COc1cc(OC)nc(NC(=O)NS(=O)(=O)c2ncccc2OCC(F)(F)F)n1,12.4%
14,CCS(=O)(=O)CCSP(=O)(OC)OC,-3.11%
15,O=[N+]([O-])c1ccc(CBr)cc1,2.27% [at 81.1 µM]
16,Cc1cccc(C#N)c1,3.13%
17,C(CCOCC1CO1)COCC1CO1 (configuration not stated),6.6%
18,CC1=C(C(=O)O)N2C(=O)[C@@H](N)[C@H]2SC1,19.3% [at 29.1 µM]
19,CC(C)CC#N,-7.92% [at 81.1 µM]
20,Cc1ccccc1CO[C@@H]1C[C@@]2(C(C)C)CC[C@]1(C)O2,-12.7%
21,CSc1nc(N=[N+]=[N-])nc(NC(C)C)n1,2.11%
22,c1cc2c(c(N3CCNCC3)c1)OCCO2,-2.78%
23,CC(C(O)c1ccccc1)N(C)C/C=C/c1ccccc1 (configuration not stated),-23.3%
24,N#CCNCC#N,-0.864%
25,[O]=[Cd],-6.58%
26,Nc1n[nH]c(N)n1,7.39% [at 81.1 µM]
27,O=CNC(N1CCN(C(NC=O)C(Cl)(Cl)Cl)CC1)C(Cl)(Cl)Cl (configuration not stated),-5.51%
28,CCC(C)(C)c1cc(-n2nc3ccccc3n2)c(O)c(C(C)(C)CC)c1,-3.75% [at 81.1 µM]
29,CCN(Cc1ccc(Cl)nc1)/C(=C/[N+](=O)[O-])NC,3.79%
30,CCC(Cl)[N+](=O)[O-] (configuration not stated),12.3% [at 81.1 µM]

# Assay: qHTS assay to identify small molecule antagonists of the vitamin D receptor (VDR) signaling pathway - cell viability counter screen (AID 743225); also: nearly all actives have a fitted effect of over 50% in size
# Settings: VDR-bla HEK293T viability, CellTiter-Glo luminescence, 16 h; series mostly up to 61 µM; viability change, negative = cytotoxic: at the top concentration
# Summary of the method: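 Cytotoxicity counter screen read by CellTiter-Glo luminescence (30 min, room temperature) in the same wells as the VDR-bla antagonist readout. HEK 293T VDR-UAS-bla cells had 16 h at 37C with compound and 3 nM (final) 1-alpha,25-dihydroxyvitamin D3, then 2 h with FRET substrate.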
row,Structure (SMILES),"viability change, negative = cytotoxic"
1,CCC(=O)c1ccccc1,-8.44%
2,CNC(=O)N(C)c1nc2ccccc2s1,10.2%
3,COc1ccc(C(=O)N2CCCC2=O)cc1,4.85%
4,Clc1ccccc1N1CCNCC1,1.02%
5,Fc1cc(Br)ccc1CBr,11.6%
6,CN/C(=N\[N+](=O)[O-])NCC1CCOC1 (configuration not stated),3.82%
7,CC(C1CC1)C(O)(Cn1cncn1)c1ccc(Cl)cc1 (configuration not stated),9.46%
8,C[N+](=O)[O-],6.48%
9,Nc1c(Br)cc([N+](=O)[O-])cc1[N+](=O)[O-],0.311% [at 78.8 µM]
10,O=C(Oc1ccc(Br)cc1)N1CCN2CCC1CC2,-6.79%
11,CCS(=O)(=O)CCSP(=O)(OC)OC,14%
12,O=C1CN2CCOC2(c2ccccc2Cl)c2cc(Cl)ccc2N1 (configuration not stated),6.41%
13,CC1=NNC(=O)N(/N=C/c2cccnc2)C1,3.33%
14,Cc1cccc(C#N)c1,17.6%
15,C(CCOCC1CO1)COCC1CO1 (configuration not stated),0.0958%
16,CC1=C(C(=O)O)N2C(=O)[C@@H](N)[C@H]2SC1,-18.3% [at 28.5 µM]
17,CC(C)CC#N,6.49% [at 78.8 µM]
18,CCOP(=O)(OCC)OP(=O)(OCC)OCC,-20.6%
19,CC(=O)C(Cl)Cl,0.669% [at 78.8 µM]
20,CSc1nc(N=[N+]=[N-])nc(NC(C)C)n1,13.8%
21,c1cc2c(c(N3CCNCC3)c1)OCCO2,0.372%
22,N#CCNCC#N,-8.76%
23,Clc1cccc(N2CCNCC2)c1,1.12%
24,[O]=[Cd],-7.78%
25,Nc1n[nH]c(N)n1,-1.32% [at 78.8 µM]
26,O=CNC(N1CCN(C(NC=O)C(Cl)(Cl)Cl)CC1)C(Cl)(Cl)Cl (configuration not stated),7.75%
27,CCN(Cc1ccc(Cl)nc1)/C(=C/[N+](=O)[O-])NC,5.54%
28,CCC(Cl)[N+](=O)[O-] (configuration not stated),2.33% [at 78.8 µM]
29,Cc1cc(C)c(C(=O)P(=O)(C(=O)c2c(C)cc(C)cc2C)c2ccccc2)c(C)c1,-23.3%

# Assay: qHTS assay to identify small molecule agonists of the NFkB signaling pathway (AID 1159509; active = well fitted curve in the direction sought with a large enough effect in the signal ratio in the repeat runs, not every such curve was filed as active; the % refers to the signal ratio)
# Settings: NFkB-bla ME-180 cells, beta-lactamase FRET ratio, 5 h; series mostly up to 61 µM; activation: at the top concentration
# Summary of the method: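 Pathway activation was measured in ME-180 cells stably expressing beta-lactamase under NF-kB response element control. Substrate cleavage was read as the 460/530 nm emission shift after 5 hr compound incubation.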
row,Structure (SMILES),activation
1,CCC(=O)c1ccccc1,-0.0063%
2,CNC(=O)N(C)c1nc2ccccc2s1,0.0295%
3,COc1ccc(C(=O)N2CCCC2=O)cc1,-0.441%
4,COC(=O)C(C)Oc1ccc(Oc2ccc(Cl)cc2Cl)cc1 (configuration not stated),-0.0295%
5,Clc1ccccc1N1CCNCC1,1.12%
6,Fc1cc(Br)ccc1CBr,0.288%
7,CN/C(=N\[N+](=O)[O-])NCC1CCOC1 (configuration not stated),-0.743%
8,CC(C1CC1)C(O)(Cn1cncn1)c1ccc(Cl)cc1 (configuration not stated),-0.0148%
9,C[N+](=O)[O-],-0.711%
10,Nc1c(Br)cc([N+](=O)[O-])cc1[N+](=O)[O-],-0.515% [at 78.8 µM]
11,CSc1ccc(C(=O)C(C)(C)N2CCOCC2)cc1,-0.901%
12,O=C(Oc1ccc(Br)cc1)N1CCN2CCC1CC2,0.214%
13,COc1cc(OC)nc(NC(=O)NS(=O)(=O)c2ncccc2OCC(F)(F)F)n1,-0.955%
14,CCS(=O)(=O)CCSP(=O)(OC)OC,0.121%
15,O=C1CN2CCOC2(c2ccccc2Cl)c2cc(Cl)ccc2N1 (configuration not stated),-0.0928%
16,O=[N+]([O-])c1ccc(CBr)cc1,0.0263% [at 78.8 µM]
17,CC1=NNC(=O)N(/N=C/c2cccnc2)C1,-0.402%
18,Cc1cccc(C#N)c1,-1.01%
19,C(CCOCC1CO1)COCC1CO1 (configuration not stated),0.208%

row,Structure (SMILES),activation
1,CC1=C(C(=O)O)N2C(=O)[C@@H](N)[C@H]2SC1,0.0347% [at 28.5 µM]
2,CC1(C(=O)Nc2ccc(O)c(Cl)c2Cl)CCCCC1,1.97%
3,CC1=C(C(=O)Nc2ccccc2)S(=O)(=O)CCO1,-1.18%
4,CC(C)CC#N,-0.17% [at 78.8 µM]
5,Cc1ccccc1CO[C@@H]1C[C@@]2(C(C)C)CC[C@]1(C)O2,1.36%
6,CCOP(=O)(OCC)OP(=O)(OCC)OCC,0.0858%
7,CC(=O)C(Cl)Cl,-0.492% [at 78.8 µM]
8,CSc1nc(N=[N+]=[N-])nc(NC(C)C)n1,-0.405%
9,c1cc2c(c(N3CCNCC3)c1)OCCO2,0.464%
10,CC(C(O)c1ccccc1)N(C)C/C=C/c1ccccc1 (configuration not stated),-0.158%
11,N#CCNCC#N,-0.247%
12,Clc1cccc(N2CCNCC2)c1,-0.102%
13,[O]=[Cd],-0.199%
14,Nc1n[nH]c(N)n1,-0.158% [at 78.8 µM]
15,O=CNC(N1CCN(C(NC=O)C(Cl)(Cl)Cl)CC1)C(Cl)(Cl)Cl (configuration not stated),-0.605%
16,CCC(C)(C)c1cc(-n2nc3ccccc3n2)c(O)c(C(C)(C)CC)c1,0.32% [at 78.8 µM]
17,CCN(Cc1ccc(Cl)nc1)/C(=C/[N+](=O)[O-])NC,0.126%
18,CCC(Cl)[N+](=O)[O-] (configuration not stated),0.0426% [at 78.8 µM]
19,Cc1cc(C)c(C(=O)P(=O)(C(=O)c2c(C)cc(C)cc2C)c2ccccc2)c(C)c1,0.262%
